According to ChEMBL document CHEMBL3988442, “University of Dundee, Small-Polar-MMV Screening Library” (2021):
Among all 48,000 compounds or so, about 13,000 (27%) showed an effect of 50% or more. The list shows a part of the results.

These compounds were tested on Wolbachia pipientis (assay: Anti-Wolbachia Cell-Based Screen). Settings: 5 µM.
Assay type: functional
Parameters: scale not given: in the data most compounds retested in dose-response had high values

Structure (SMILES) | Percent Effect
CC(C)(C)c1cnc(CN2CCCC2Cn2cccn2)o1 (stereo not drawn) | 3.93%
C1CCN(CCOC2CCNCC2)CC1 | 5.861%
Cc1noc2nc(C3CCCN(Cc4cccnc4)C3)cc(C(F)F)c12 (stereo not drawn) | 110%
CCC(C(=O)NCc1ccncc1)N(c1ccc(F)cc1)S(C)(=O)=O (stereo not drawn) | -11.09%
CN1CCN(Cc2ccccc2Cl)CC12CCC(=O)N(CC1CC1)CC2 (stereo not drawn) | 19.23%
CCc1ccccc1OCC(=O)Nc1ccnc(OCCN(C)C)c1 | 4.07%
CN(CCC(O)c1ccccc1)c1cc(C2CC2)ncn1 (stereo not drawn) | 7.591%
CS(=O)(=O)N1CCCC(C(=O)N2CCOc3ccccc32)C1 (stereo not drawn) | -6.293%
Cc1ncc(S(C)(=O)=O)c(C2CCCNC2)n1 (stereo not drawn) | 6.84%
O=C(CS(=O)(=O)c1ncccc1Cl)NC1CCCc2ccccc21 (stereo not drawn) | 0.01745%
O=C(CC(F)(F)F)NC(c1ccc(Cl)cc1)c1ncon1 (stereo not drawn) | 11.91%
Cc1cc(C)n(C2CCCN(C(=O)c3cnc4onc(C)c4c3)C2)n1 (stereo not drawn) | 3.729%
O=C(NCCc1cccs1)N1CCCC1CCCO (stereo not drawn) | -4.53%
Cn1ncc2c1C(COCC1CC1)CN(c1ncc(F)cn1)C2 (stereo not drawn) | 102.8%
COc1cc(C)cc(OC)c1C(C(=O)O)N(C)Cc1c(C)nn(C)c1C (stereo not drawn) | 77.2%
CCOc1ccccc1CN(CC)Cc1ccc(S(C)(=O)=O)cc1 | 14.95%
CN(C)CCO[C@@H]1CC[C@H]2[C@H]1OCCN2C(=O)c1ccccc1F | 79.95%
COc1ccc(CNC(=O)CCN2CCOC(C(F)(F)F)C2)cc1 (stereo not drawn) | -3.399%
O=C(O)C(F)(F)F.c1cc(C2CC2)n2cnc(C3CN(Cc4nccs4)CCO3)c2c1 (stereo not drawn) | 7.631%
CCCc1nc(N2CCC(CCO)CC2)c2cnn(C)c2n1 | -6.253%
CCSCCC(=O)NCCn1nc2ccccn2c1=O | -5.498%
Fc1ccc(Cc2cccc(C3CCN(C4CCOCC4)CC3)n2)cc1 | 122.8%
CC(C)(NS(C)(=O)=O)C(=O)NCCc1csc2ccccc12 | 9.786%
Cc1cccc(N2CCC(N3CCCC4(CNC(=O)O4)C3)CC2)c1C (stereo not drawn) | -4.7%
COCCCn1ccc(NCc2cnc(C(C)(C)C)s2)n1 | 1.35%

Structure (SMILES) | Percent Effect
CN(C)C(=O)[C@@H]1CCO[C@@H]2CCN(c3ncccn3)C[C@@H]21.O=C(O)C(F)(F)F | 0.2661%
Cc1ccc(N2CCN(c3ccccc3C)CC2C)nn1 (stereo not drawn) | -2.059%
COCC(=O)N1CCC(C)(c2cc(O)[nH]n2)CC1 | 115.4%
O=C(CCn1ccc(=O)[nH]c1=O)N1CCC(Oc2ncccc2Cl)CC1 | 8.092%
O=C(Nc1ccccc1)N1CCC2(CC(=O)N(c3ccsc3)C2)C1 (stereo not drawn) | 106%
CCc1ocnc1C(=O)N1CCOCC1CC(=O)c1ccccc1 (stereo not drawn) | -28.11%
Cc1cc(OCC(=O)NC(C)c2ccc(N3CCOCC3)cc2)no1 (stereo not drawn) | -0.3596%
CC(C)c1ccc(C(O)Cn2c(=O)c(C#N)cn(C3CC3)c2=O)cc1 (stereo not drawn) | -1.509%
Cc1noc(C)c1CN1CCN(Cc2nccn2C)C(C)C1 (stereo not drawn) | -9.694%
COc1ccc(-c2cccc(-c3ccn(CC4COCCO4)n3)c2)nn1 (stereo not drawn) | -12.89%
CCOc1cccc(CNc2cnn(CC(C)C)c2CC)c1 | -19.91%
CCOCc1nn(C)c2c1CN(CCO)CC2 | 105.8%
O=c1n(Cc2ccc(F)cc2)nc2ncccn12 | 93%
Cc1ccc(C(=O)N2CCN(C(=O)NC(C)Cn3ccnc3)CC2)o1 (stereo not drawn) | 0.8524%
COc1ccc(-c2noc(C3CC(C(C)C)=NO3)n2)cc1 (stereo not drawn) | -24.09%
CCOCCN1CCN(CC(=O)N2CCCC2)CC1C (stereo not drawn) | -3.155%
O=C(NCC1(O)CCSCC1)c1ccoc1 | -3.908%
Cc1ccc(CN2Cc3nnn(C)c3C(COCc3ccccc3)C2)s1.O=C(O)C(F)(F)F (stereo not drawn) | 113.4%
CCC(C)(O)CNc1ccc(S(=O)(=O)C(F)F)cc1 (stereo not drawn) | -17.2%
Cc1nc(CCNc2nc(N(C)C)nc3c2CCCC3)cc(=O)[nH]1 | 13.62%
CCN(CC)c1ccc(C(=O)N(C)Cc2c(C)noc2C)cn1 | 3.136%
Cc1nc(CN2C(=O)C[C@H]3[C@H]2CCN3C2CCOC2)cs1.O=C(O)C(F)(F)F (stereo partly drawn) | 104.4%
Cc1nc(C)n(CC2CCCCN2CCCC#N)n1 (stereo not drawn) | 3.604%
CSc1ccccc1CCC1CCS(=O)(=O)C1 (stereo not drawn) | -15.64%
CC(C)(C)CC(=O)N1CC[C@H]2CC(=O)N(CCc3c[nH]cn3)CC[C@H]2C1 | -18.99%

Structure (SMILES) | Percent Effect
O=C(Cn1c(=O)n(Cc2ccco2)c2ncccc21)NC1CCCC1 | 120%
CC(C)N(C)CCCNC(=O)c1cnn(C(C)(C)C)c1C(F)(F)F | 5.452%
Cc1nc(N2CCC(C(O)c3nccn3C)CC2)c2nc(C)oc2n1 (stereo not drawn) | 6.999%
O=C(O)C(F)(F)F.O=C(O)C(F)(F)F.O=C(O)C(F)(F)F.O=C(O)c1cc2c(nc1-c1ccncc1)CCN(C1CCOC1)CC2 (stereo not drawn) | -8.005%
CN(CCCNC(=O)CN1CCS(=O)(=O)CC1)c1ccccc1 | 9.575%
Clc1ccc(C2(NCc3noc(C4CC4)n3)CCCC2)cc1 | 6.408%
Cc1nc2cc(C(=O)N3C[C@@H](C(=O)O)[C@H](c4ccncc4)C3)ccc2[nH]1 | -0.783%
CCc1cnc(N2CC[C@H]3[C@@H]2CCC(=O)N3CC2CCOCC2)nc1.O=C(O)C(F)(F)F | -1.93%
CCc1n[nH]c(C2CN(C(=O)c3cscn3)CCO2)n1 (stereo not drawn) | 131.5%
Cc1nc(CN(C)c2nccc(N(C)C)n2)cs1 | -6.579%
CC(C)(CNc1cc(F)ccc1F)S(C)(=O)=O | -17.31%
O=C1CCC2(CCCN(C(=O)c3ccc[nH]3)C2)CN1Cc1cccnc1 (stereo not drawn) | -3.42%
N#Cc1nccnc1N1CCC(C(O)c2cccs2)CC1 (stereo not drawn) | 6.256%
O=C(Nc1ccc(Cl)cc1C(=O)NCCN1CCOCC1)c1ccco1 | 134.1%
Cl.OC1(Cn2ccc3ncccc32)CCN(Cc2ccccc2F)CC1 | 103.8%
Cc1cc(-c2cnc(NCc3ccncc3)nc2C(C)C)on1 | 155.1%
c1ccc(OCc2noc(CN3CCC(N4CCSCC4)CC3)n2)cc1 | -5.795%
CCc1noc(CNc2cc3c(cc2Cl)OCCCO3)n1 | -0.8134%
N#Cc1ccc(CNC(=O)NC2CCN(CC(F)(F)F)C2)cc1 (stereo not drawn) | 9.13%
COc1cc(N2CC[C@@H](OC)[C@@H]2Cc2cnn(C)c2)ncn1 | 110.7%
CC(C)C(=O)N1CCCC12CCCN(C(=O)c1ccno1)C2 (stereo not drawn) | -3.277%
COC(=O)CN1Cc2cc3c(cc2NCCC1=O)OCO3 | 87.85%
CCn1nc(C)c(S(=O)(=O)Nc2cccc(C(=O)O)c2C)c1C | -0.6024%
